Most compounds without a hit are left out; they make up all but 1.2% or so of the library.
ERK AVP inh: blocks ERK signaling stimulated by vasopressin. hit rate 0.99% among 72,000. Potency, µM (series often up to 57.5 µM), without a hit: at the top dose activity, negative = inhibition, most hits filed as inhibitors. AID 995. HEK293-V1b, vasopressin-stimulated pERK AlphaScreen; also: potency is read from the fitted curve at half-maximal effect; % is scaled to controls: 0 for no effect and ±100 for the full control effect; nearly all actives have a fitted effect of over 55% in size
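Phosphorylated ERK1/2 detected via AlphaScreen bead proximity in lysates of V1b-expressing HEK293 cells given 25 nM vasopressin for 5 min after 30 min compound exposure (37 °C). AC50 from Hill equation; basal DMSO 0%, vasopressin 100%.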
BRCT inh red: inhibitors of human BRCA1 BRCT-phosphoprotein interaction (red fluorophore); hit rate 0.03% among 75,000; AID 892; Potency, µM (top dose mostly 76.9 µM), for the others: at the top dose activity change, negative = inhibition, hits mostly inhibitors; BRCT-phosphopeptide binding, red fluorescence polarization; also: % is scaled to controls: 0 for no effect and ±100 for the full control effect
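Fluorescence polarization: 100 nM His-tagged BRCA1 BRCT with 100 nM TAMRA-labelled phospho-BACH1 decapeptide, phosphate buffer pH 7.3 with 150 mM NaCl, DTT, 0.01% Tween 20; 12 min RT. Binding inhibition seen as FP decrease.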
BRCT inh green: inhibitors of human BRCA1 BRCT-phosphoprotein interaction (green fluorophore); P38398; BRCA1 BRCT-phosphopeptide binding, green fluorescence polarization; Potency, µM (titrated, usually from 76.9 µM), without a hit: at the top dose activity change, negative = inhibition, actives largely listed as inhibitors; hit rate 0.05% among 75,000;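 also: potency is read from the fitted curve at half-maximal effect; plate controls were peptide without protein for full effect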
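Compounds were incubated for 12 min at room temperature with a complex of 100 nM fluorescein-tagged pBACH1 decapeptide and 250 nM His-tagged BRCT protein. Buffer was phosphate pH 7.3 with EDTA, DTT and Tween 20. Disruption of binding lowers the polarization signal.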
Pol III holo inh: inhibitors of bacterial DNA polymerase III holoenzyme; reconstituted DNA polymerase III holoenzyme replication, biochemical; Potency, µM (series often up to 57.1 µM), for inactives: at the top dose activity change, negative = inhibition; hit rate 0.25% among 71,000; also: potency is read from the fitted curve at half-maximal effect; % is scaled to controls: 0 for no effect and ±100 for the full control effect
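Reconstituted *E. coli* holoenzyme (0.35 nM Pol III, 1 nM beta, 154 nM SSB, 2 nM primase) was preincubated with compound for 15 min at RT. Synthesis on 1.4 nM ssM13Gori ran 35 min, then was stopped with PicoGreen/EDTA and read as dsDNA fluorescence.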
YjeE inh: displaces an ADP probe from E. coli YjeE (TsaE) | P0AF67 | purified YjeE enzyme, qHTS inhibition assay | Potency, µM | hit rate 0.05% among 71,000 | AID 605
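Fluorescence polarization of a BODIPY Texas Red–ADP probe (2 uM) bound to purified YjeE (10 uM) was read after 15 min room-temperature incubation with compounds. Loss of polarization marks inhibitors; ADP serves as titrated control.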
An asterisk follows results filed as active; i = inactive; ? = inconclusive; / = not tested or not shown; ! = not confirmed by another sample; [ ] = another dose, or the depositor's remark. Calls follow the shape of the dose curve; as a rule, active = well fitted curve in the direction sought with a large enough effect; inconclusive = small, poorly fitted or top-dose-only effect, or another doubt; inactive = no such curve, though single readings can be large; an effect the other way counts as inactive or inconclusive.

SMILES | ERK AVP inh | BRCT inh red | BRCT inh green | Pol III holo inh | YjeE inh
N#C/C(=C\c1ccc(O)c(O)c1)C(N)=S | 16µM*! | 0% | 195% | -10% | i
CC1CC[C@@]2(OC1)O[C@@H]1[C@@H](O)[C@H]3C4CC[C@H]5C[C@@H](O[C@@H]6O[C@H](CO)[C@H](O[C@@H]7O[C@H](CO)[C@@H](O)[C@H](O[C@@H]8OC[C@@H](O)[C@H](O)[C@H]8O)[C@H]7O[C@@H]7O[C@H](CO)[C@@H](O)[C@H](O[C@@H]8O[C@H](CO)[C@@H](O)[C@H](O)[C@H]8O)[C@H]7O)[C@H](O)[C@H]6O)[C@H](O)C[C@]5(C)C4CC[C@]3(C)[C@H]1[C@@H]2C (stereo not given in full) | 40µM* | 0% | 0% | / | /
Cc1ccc(NC(=[OH+])c2cc3ccccc3cc2O)c(C)c1.Cc1ccc(NC(=[OH+])c2cc3ccccc3cc2O)c(C)c1.[Ni] | 11%[11.5 µM] | -6%[15.4 µM] | 0%[15.4 µM] | -13%[11.4 µM] | i
CCN1C[C@]2(C)CC[C@@H](O)[C@]34[C@@H]5CC6[C@@H](OC)C[C@@](O)([C@H]5[C@@H]6O)[C@@H](C[C@@H]23)[C@H]14 | -5% | 0% | -1% | -5% | i
CC(=O)[O-].CC(=O)[O-].O.O.[Cd+2] | -14% | 0% | 0% | 0.25µM* | ?
C/C=C1\C[C@H](C)[C@](O)(CO)C(=O)OCC2=CCN3CC[C@@H](OC1=O)[C@@H]23 | / | / | / | 2% | i
O=C1C[C@@H]2OCC=C3CN4CC[C@]56c7ccccc7N1[C@H]5[C@@H]2[C@H]3C[C@@H]46 | / | / | / | -5% | i
O=S1OCC2C(CO1)C1(Cl)C(Cl)=C(Cl)C2(Cl)C1(Cl)Cl (stereo not given) | 7% | 2% | -2% | 4% | i
CC(C)[C@H]1C(=O)N2CCC[C@@H]2[C@]2(O)O[C@@](NC(=O)[C@H]3C=C4c5cccc6[nH]cc(c56)C[C@H]4N(C)C3)(C(C)C)C(=O)N12 | / | / | / | 2% | i
C=CCn1c(O)c(C(C)=Nc2ccc(N(C)C)cc2)c(=O)[nH]c1=O | 13µM* | -1% | -2% | 0% | i
N[C@@H](Cc1cc(O)c(O)cc1O)C(=O)O | -27% | ? | ? | 0.4µM* | i
CC1=NCCc2c1[nH]c1cc(O)ccc21 | 3% | 2% | 32µM*! | -4% | i
CC1=C2[C@@H]3OC(=O)[C@H](C)[C@H]3CC[C@@]2(C)C=CC1=O | / | / | / | 1% | i
CCC(COC(=O)c1cc(OC)c(OC)c(OC)c1)(c1ccccc1)N(C)C (stereo not given) | 32µM* | -3% | 1%[3.08 µM] | / | /
CC[n+]1c(-c2ccccc2)c2cc(N)ccc2c2ccc(N)cc21 | ? | ? | ? | 2µM* | 79µM*
C[C@]12CN(CC[N+](C)(C)C)C[C@]1(C)[C@@H]1CC[C@@H]2O1 | 2%[11.5 µM] | 0%[15.4 µM] | 0%[15.4 µM] | -11%[11.4 µM] | i
CN1C[C@@H](CNC(=O)OCc2ccccc2)C[C@H]2c3cccc4c3c(cn4C)C[C@@H]21 | / | / | / | -8% | i
CC1CC[C@@]2(OC1)OC1C(O)C3C4CC[C@H]5CC(O[C@@H]6O[C@@H](CO)[C@H](OC7OC(CO)C(O)C(OC8OCC(O)C(O)[C@H]8O)[C@@H]7O[C@@H]7OC(CO)[C@H](O)[C@@H](O[C@@H]8OC(CO)C(O)C(O)C8O)C7O)C(O)C6O)C(O)C[C@]5(C)C4CC[C@]3(C)C1C2C (stereo not given in full) | ? | -1% | -2%[3.08 µM] | / | /
O=C(O)[C@@H]1[C@H](C(=O)O)[C@]2(Cl)C(Cl)=C(Cl)[C@@]1(Cl)C2(Cl)Cl | ? | -3%[15.4 µM] | -5%[15.4 µM] | 2µM* | i
CNc1ccc2oc(C[C@H]3O[C@]4(CC[C@H]3C)O[C@H]([C@H](C)C(=O)c3ccc[nH]3)[C@H](C)C[C@H]4C)nc2c1C(=O)O | 5µM* | 2% | 3% | -6% | i
NCCc1cc(O)c(O)cc1O | ? | -16% | 6%[3.08 µM] | / | /
C[C@]1(C(=O)O)[C@@H]2CC[C@@H](O2)[C@@]1(C)C(=O)O | 7.9µM* | -2% | 5% | 6% | i
CC(CCC(=O)O)C1CCC2C3CC[C@H]4CC(O)CC[C@@]4(C)C3CC[C@@]12C (stereo not given in full) | ? | 15% | 1%[3.08 µM] | / | /
CN(C)[C@@H]1C(=O)C(C(N)=O)=C(O)[C@@]2(O)C(=O)C3=C(O)c4c(O)cccc4[C@@](C)(O)[C@H]3[C@H](O)[C@@H]12 | 2% | -6% | 1% | -2% | i
Cl.Cl.Cl.Cl.Cl.Cl.N.N.N.N.NNNNN.NNNNN.O.O.[Ru].[Ru].[Ru] | ? | 1% | -2% | ? | 79µM*
SMILES | ERK AVP inh | BRCT inh red | BRCT inh green | Pol III holo inh | YjeE inh
CC(C)=CCCC1(C)C=Cc2c(O)c3c(c(CC=C(C)C)c2O1)OC12C(=CC4CC1C(C)(C)OC2(C/C=C(/C)C(=O)O)C4=O)C3=O (stereo not given) | ? | 1% | -1%[3.08 µM] | / | /
C[CH2][Hg][S]c1ccccc1C(=O)O | 10µM* | -2% | 1%[3.08 µM] | / | /
CC1=C(O)C(=O)C=C2C1=CC=C1[C@]2(C)CC[C@@]2(C)C3C[C@](C)(C(=O)O)CC[C@@]3(C)CC[C@@]12C (stereo not given in full) | 32µM* | 0% | -2%[3.08 µM] | / | /
S=C=Nc1cccc2ccccc12 | -4% | 1% | 0% | 0% | i
C[C@@]12CCC3C(CCC4=CC(=O)CC[C@]43C)C1CCC2O (stereo not given in full) | 32µM* | 0% | -1% | / | /
C=CCN1CC[C@]23c4c5ccc(O)c4O[C@@H]2C(=O)CC[C@@]3(O)[C@H]1C5 | 6% | 1% | -2% | -4% | i
O=C(O)c1ccccc1-c1c2cc(Br)c(=O)cc-2oc2[c]([Hg])c(O)c(Br)cc12 | 16µM*! | 1.6µM* | 0.79µM* | i | i
O=C1Nc2ccccc2C2(CCN(CCc3ccc(C(F)(F)F)cc3)CC2)O1 | 16µM* | -1% | 0% | / | /
COC[C@@H]1OC(=O)c2coc3c2[C@]1(C)C1=C(C3=O)[C@H]2CCC(=O)[C@]2(C)C[C@@H]1OC(C)=O | / | / | / | 8% | i
CC(=O)[C@@H]1CC[C@@H]2[C@H]3CC[C@H]4C[C@@H](O)CC[C@]4(C)[C@@H]3C(=O)C[C@]21C | / | / | / | 0% | i

High-throughput results: PubChem, National Center for Advancing Translational Sciences (NCATS)
